HGIII-sPLA2 inh: human group III sPLA2 inhibitors, primary screen, biochemical, QFRET, BODIPY PC-A2 liposome substrate; actives 0.56% (n = 370,000); AID 743126, 2013; inhibition, % at 12.2 µM; QFRET BODIPY PC-A2 liposome hydrolysis, fluorescence;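 active = inhibition above mean plus 3 SD of compounds lying within the high and low control bounds, cut at about 19% in these data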;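 also: 0% = median of test compound wells and 100% = no enzyme DMSO wells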
Target sequence (Q9NZ20 whole entry, looked up): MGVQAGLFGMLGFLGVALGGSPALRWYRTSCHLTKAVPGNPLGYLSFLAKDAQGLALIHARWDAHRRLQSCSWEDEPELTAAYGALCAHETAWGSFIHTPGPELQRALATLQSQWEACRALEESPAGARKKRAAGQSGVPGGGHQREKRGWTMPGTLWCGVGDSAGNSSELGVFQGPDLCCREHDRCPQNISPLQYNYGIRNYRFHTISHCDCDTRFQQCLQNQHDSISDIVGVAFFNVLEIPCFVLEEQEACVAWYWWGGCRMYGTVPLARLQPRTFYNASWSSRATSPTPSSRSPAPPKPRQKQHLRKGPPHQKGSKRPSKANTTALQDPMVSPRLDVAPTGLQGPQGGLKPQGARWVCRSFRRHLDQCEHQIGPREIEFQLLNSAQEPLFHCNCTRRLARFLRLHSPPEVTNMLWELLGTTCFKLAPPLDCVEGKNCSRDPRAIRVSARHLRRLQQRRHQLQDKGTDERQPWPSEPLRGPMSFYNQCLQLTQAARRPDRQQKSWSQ
PLCb3 inh: human PLC-beta3 inhibitors, primary screen, biochemical, fluorescence. 1-phosphatidylinositol 4,5-bisphosphate phosphodiesterase beta-3 (Homo sapiens), Q01970. Purified PLC-beta3, fluorogenic substrate. inhibition, % at 12.2 µM. actives 0.18% (n = 370,000); in the data active = inhibition above about 11%;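 also: 0% = median of compound wells on plate and 100% = full blocker control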
DAGLB inh: DAGLB lipase inhibitors, primary screen, biochemical, fluorescence, HTS; inhibition, % at 5.17 µM; AID 504411, 2011; actives 0.059% (n = 340,000); HEK293T DAGLB membrane lysate, EnzChek fluorogenic substrate; Diacylglycerol lipase-beta (Homo sapiens), Q8NCG7; in the data active = inhibition above about 34%;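 also: 0% = enzyme with vehicle and 100% = wells lacking enzyme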
PLC-gamma1 inh: PLC-gamma1 enzyme inhibitors, primary screen, biochemical, fluorescence, purified enzyme. 1-phosphatidylinositol 4,5-bisphosphate phosphodiesterase gamma-1 (Homo sapiens), P19174. fluorogenic substrate. inhibition, % at 12.2 µM. actives 0.84% (n = 370,000). AID 720700, 2013; in the data active = inhibition above about 9.5%
hGIII sPLA2 conf: human group III sPLA2 inhibitors, confirmation, biochemical, QFRET, triplicate | shares compounds with HGIII-sPLA2 inh | recombinant hGIII-sPLA2, BODIPY PC-A2 QFRET fluorescence | inhibition, % at 12.2 µM | actives 34% (n = 2,000) | AID 743280, 2014;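 active = mean inhibition across triplicates above the hit cutoff set in the earlier primary screen, cut at about 19% in these data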;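 also: 0% = enzyme with DMSO and 100% = DMSO wells lacking enzyme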
535nm interf: 535nm fluorescence optical interference, confirmation, artefact control for HGIII-sPLA2 inhibitor project, biochemical, QFRET | shares compounds with HGIII-sPLA2 inh | BODIPY FL product fluorescence interference | inhibition, % at 12.2 µM | actives 8.5% (n = 2,000);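 active = average inhibition above the solvent-only control mean plus 3 SD, cut at about 6% in these data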;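 also: 0% = DMSO with substrate plus product and 100% = DMSO with substrate alone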
BODIPY interf DR: 535nm fluorescence optical interference, dose response, artefact control for HGIII-sPLA2 inhibitor project, biochemical, QFRET; shares compounds with HGIII-sPLA2 inh; 240 tested, under 10 active; BODIPY FL product fluorescence interference, cell-free; IC50, µM;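 active = IC50 at or below 10 µM; inactive = IC50 above 10 µM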
Numbers without * were called inactive; i = inactive; nt = no result shown; ! = not active in a repeat. A selection: hits, their analogues and other compounds. The true share with any hit is near 1.5%.

SMILES	HGIII-sPLA2 inh	PLCb3 inh	DAGLB inh	PLC-gamma1 inh	hGIII sPLA2 conf	535nm interf	others
O[C@H](COc1ccc(Cl)cc1)CN1CCC(C(O)(c2ccccc2)c2ccccc2)CC1	-23	0	nt	1	nt	nt
COc1ccccc1-n1c(-c2ccco2)n[nH]c1=S	7	-7	-2	1	nt	nt
Cc1cc2nc(-c3ccc[nH]c3=O)n(Cc3ccccc3F)c2cc1C	19*	-104	0	-70	-2	-13
COc1ccccc1NC(=S)NNC(=O)c1nn(C)cc1Cl	31*	1	3	-3	38*	3	BODIPY interf DR=>122
O=C(c1ccccc1)C1CCN(c2ncnc3sccc23)CC1	-11	2	nt	2	nt	nt
COc1ccc(C2Nc3cccc4cccc(c34)N2)cc1	-5	-11	14	-10	nt	nt
CCc1ccc(C(=O)NCc2ccc(Cl)cc2)cc1	21*	6	-8	2	7	-6
NC(=S)NNC(=O)C12CC3CC(CC(C3)C1)C2	21*	0	-2	3	9	0
O=C(NC1CCCCN(Cc2ccc(Cl)cc2)C1=O)c1cccc2nsnc12 (stereo not drawn)	-6	-3	nt	-2	nt	nt
COc1cc(NC(=O)c2ccccc2)c(C)cc1NC(=O)CSc1nnc(COc2ccccc2)n1Cc1ccco1	-18	2	nt	3	nt	nt
COC(=O)CC1CCc2cc(C)cc(C(=O)CC(C)C)c2O1 (stereo not drawn)	0	-56	nt	-41	nt	nt
COc1cnc(-c2ccccn2)nc1Oc1cccc(C(F)(F)F)c1	21*	-9	-1	5	8	-16
CCCC(=O)NC(c1ccc(N(C)C)cc1)c1ccc2cccnc2c1O (stereo not drawn)	23*	-9	15	-2	25*	-5
Cc1ccc(NC(=O)Cn2cccc2C2=NC(c3ccccc3)CO2)cc1C (stereo not drawn)	21*	-10	-13	5	-7	-13
Cc1scc(C(=O)NNC(=S)NC(C)c2ccccc2)c1C (stereo not drawn)	30*	6	-3	7	18	5
Cc1ccc(-c2nnc(Nc3ccc(CC(N)=O)cc3)c3ccccc23)cc1	21*	-182	8	-121	17	-18
CCc1ccc(N2C(=O)Nc3ccc(Br)cc3C2(O)C(=O)NCCN(C)C)cc1 (stereo not drawn)	20*	-1	-3	2	2	-6
O=C(CN1C(=O)S/C(=C/c2ccc(N3CCOCC3)cc2)C1=O)N1CCOCC1	22*	-11	0	-44	-6	-12
COc1cc(C(=O)NC2CCCCN(Cc3cccc(C(F)(F)F)c3)C2=O)cc(OC)c1OC (stereo not drawn)	-3	4	nt	-2	nt	nt
CC(C)C[C@H]1COc2cc(Br)ccc2S(=O)(=O)N1Cc1cn(Cc2ccc(Br)cc2)nn1	5	2	nt	1	nt	nt
Cc1ccc(CN2CCN(/N=C/c3ccc(N(C)C)cc3)CC2)cc1	21*	-1	nt	4	12	-4
COc1ccc(-c2c(Cc3ccccc3)nc(NC(=O)c3ccccc3)n2Cc2ccccc2)cc1	12	-24	nt	-17	nt	nt
CC(C)c1nc(N(C)S(C)(=O)=O)nc(-c2ccc(F)cc2)c1/C=C/[C@H](O)C[C@@H](O)CC(=O)O	0	3	nt	-1	nt	nt
CN1/C(=C/C(=S)NC(=O)C2(C)CC2(Cl)Cl)C(C)(C)c2ccccc21 (stereo not drawn)	27*	-7	9	-8	8	3
COc1cccc(-c2nc(-c3ccccc3)c3ccc(Cl)cc3n2)c1	20*	1	nt	5	-3	-6
SMILES	HGIII-sPLA2 inh	PLCb3 inh	DAGLB inh	PLC-gamma1 inh	hGIII sPLA2 conf	535nm interf	others
NNC(=O)C1CCN(S(=O)(=O)c2ccc(Cl)cc2)CC1	-6	-9	0	-4	nt	nt
S=C(NN=Cc1ccc2c(c1)OCO2)NN=Cc1ccc2c(c1)OCO2	-2	-27	3	-20	nt	nt
O=C(Nc1cccc([N+](=O)[O-])c1)Nc1cccc([N+](=O)[O-])c1	9	-2	0	0	nt	nt
Cn1c(=O)cc(OCCCC(=O)Nc2cc(C(F)(F)F)ccn2)c2ccccc21	-4	0	nt	2	nt	nt
C=CCC12C=C(OC)C(=O)C(C1=O)C(c1ccc(OC)cc1)C2C (stereo not drawn)	-1	-4	nt	1	nt	nt
COC(=O)c1c(NC(=S)Nc2cc(OC)c(Cl)cc2OC)sc2c1CCCCC2	25*	-6	-3	-8	26*	11*
COC(=O)[C@]12C[C@H](CC(=O)NCCC(C)C)C(=O)N(CCc3ccc(OC)c(OC)c3)C1=C[C@H](COCc1ccccc1)O[C@@H]2C	-11	-1	nt	0	nt	nt
CCCCN1CNC(=S)N(Cc2ccccc2)C1	28*	6	-2	0	19	-8
Cc1ccc(C)c(-n2c(-c3ccco3)n[nH]c2=S)c1	21*	-1	2	-1	21*	3
COc1cc(C(=O)NNC(=S)NC(=O)c2ccc(Cl)cc2)cc(OC)c1OC	26*	-2	6	-1	30*	-24	BODIPY interf DR=>122
COc1cc(N=c2ssnc2Cl)c(OC)cc1Cl	23*!	-1	1	4	33*	1	BODIPY interf DR=>122
CCn1c(SCC(=O)Nc2ccccc2-c2ccccc2)nnc1-c1ccc(C)cc1	-3	-1	nt	-2	nt	nt
C/C(=N\OCc1nc2ccccc2c(=O)n1/N=C/c1cc(C)cc([N+](=O)[O-])c1O)c1ccccc1	22*	-100	1	-72	33*	8.8*
Cc1ccc(CNC(=O)CSc2nc3[nH]ncc3c(=O)[nH]2)cc1	19*	1	0	-3	-2	-5
O=C(NCCc1cccc(F)c1)c1cc2ccccn2n1	4	-4	nt	-1	nt	nt
Cc1sc2ncn(CC(=O)NCCCN3CCC(C)CC3)c(=O)c2c1S(=O)(=O)N1CCC(C)CC1	-5	-3	-2	6	nt	nt
CC(C)NC(=S)N/N=C/c1ccc2c(c1)OCCO2	19*	-7	1	-7	18	-5
COC(=O)[C@H](C(C)C)N1Cc2nnn(Cc3ccc(C)cc3)c2-c2cc(F)ccc2S1(=O)=O	-9	1	nt	0	nt	nt
CCc1cc(C(=O)Nc2nc(-c3ccccn3)cs2)sc1C	21*	-74	1	-55	25*	3
Cc1cccc(C(=O)Nc2nc3ncccn3c2-c2ccccc2)c1	3	-305	nt	-229	nt	nt
